From PubChem BioAssay
Calls of active or inactive are those of the source.

Tests used:
Albumin (Bos taurus) = Albumin (Bos taurus) (UniProt P02769); assay: compounds binding labelled BSA control protein – biochemical, small-molecule microarray, Alexa647 label, 635/667 nm fluorescence, artefact control for SMM control protein annotation, profiling panel (AID 1118); conditions: BSA-A647 binding, fluorescence 635 nm, higher = more signal;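 also: score merges 667 nm emission intensity and signal-to-noise per printed compound spot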
[1] = probe aXIP binding to arrayed compounds – biochemical, NeuroSMM set, 635/667 nm fluorescence, primary screen (AID 1119); conditions: small-molecule microarray, higher = more signal, called active from +8 up or from −8 down;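 also: probe is the protein aXip251-270 applied at 1 µg/mL to compound-printed slides; binding of probe to printed compounds measured as 667 nm fluorescence plus signal to noise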
[2] = probe aNOTCH3 binding on compound microarray – biochemical, small-molecule microarray, 635/667 nm fluorescence, primary screen (AID 1120); conditions: higher = more signal;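 also: probe is a biotin-tagged antibody raised against NOTCH3 rather than NOTCH3 protein; score merges spot fluorescence near 667 nm with spot signal to noise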
[3] = probe aNOTCH2 binding on compound microarray – biochemical, small-molecule microarray, 635/667 nm fluorescence, primary screen (AID 1121); conditions: higher = more signal;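 also: score merges feature fluorescence read at 667 nm with its signal to noise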
[4] = molecular target: Carbonic anhydrase 2 (Homo sapiens) (UniProt P00918); assay: compounds binding carbonic anhydrase 2 – biochemical, small-molecule microarray, Alexa647-labelled CAII, profiling panel (AID 1122); conditions: CAII-A647 binding fluorescence, higher = more signal
[5] = COS7 lysate on small-molecule microarray, probe aHis, 635 nm (AID 1123); conditions: COS7 cell lysate, fluorescence, higher = more signal;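 also: z-score combines 667nm fluorescence intensity with signal-to-noise per printed compound spot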
[6] = probe aLAP1 signal on lysate-treated microarray – cell lysate, small-molecule microarray, COS7 lysate, primary screen (AID 1124); conditions: probe aLAP1, fluorescence, higher = more signal;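 also: lysate comes from COS7 cells expressing LAP1 and is applied at 0.3 µg/mL; score merges spot fluorescence near 667 nm with signal-to-noise over triplicate slides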
Sam68 (KHDRBS1) = assay: compounds binding KHDRBS1 protein – biochemical, small-molecule microarray, 635 nm fluorescence, primary screen (AID 1125); conditions: higher = more signal;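 also: score merges 667 nm channel intensity with signal to noise over triplicate slides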
[7] = tested on: Chordin-like protein 2 (CHRDL2); assay: compounds binding chordin-like 2 – biochemical, small-molecule microarray, 635 nm fluorescence, primary screen (AID 1126); conditions: fluorescence 635 nm, higher = more signal;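 also: printed compound slides probed with Chrdl2 protein at 4 µg/mL for 1 h at 4 C; score merges 667 nm emission intensity with signal to noise over three replicate slides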
[8] = molecular target: Concanavalin-A (Canavalia ensiformis) (UniProt P02866); assay: compounds binding concanavalin A lectin – biochemical, small-molecule microarray, Alexa647 label, 635 nm, artefact control for SMM control protein annotation, primary screen (AID 1127); conditions: ConA-A647 binding fluorescence, higher = more signal;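 also: z combines 667 nm emission intensity with signal-to-noise across three replicate slides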
[9] = compounds binding Alexa647 anti-His antibody – biochemical, small-molecule microarray, 635 nm fluorescence, artefact control for SMM control protein annotation, primary screen (AID 1128); conditions: higher = more signal;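 also: score merges feature fluorescence with signal-to-noise for each printed compound spot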
[10] = tested on: Human papillomavirus type 1a E7 protein (residues 1-88); assay: HPV1a E7 small-molecule binders, primary screen, biochemical, small-molecule microarray, residues 1-88, 635 nm (AID 1129); conditions: small-molecule microarray binding, fluorescence 635 nm; higher = more signal
[11] = molecular target: Focal adhesion kinase 1 (Homo sapiens) (UniProt Q05397); assay: PTK2 protein binding on printed compound slides – biochemical, small-molecule microarray, 635/667 nm fluorescence, BSA, DTT, primary screen (AID 1130); conditions: 635 nm fluorescence, higher = more signal;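 also: composite of spot emission at 667 nm and signal to noise over triplicate slides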
[12] = tested on: Fibrinogen (Alexa647-labelled); assay: Alexa647-fibrinogen binding to printed small molecules – biochemical, small-molecule microarray, 635/667 nm fluorescence, artefact control for SMM control-protein annotation, profiling panel (AID 1131); conditions: fibrinogen-A647 binding fluorescence, higher = more signal;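 also: z-score merges 667 nm fluorescence with per-spot signal-to-noise over triplicate slides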
[13] = molecular target: Follistatin (Homo sapiens) (UniProt P19883); assay: FST protein binding to printed compounds – biochemical, small-molecule microarray, 635/667 nm fluorescence, primary screen (AID 1132); conditions: 635 nm fluorescence, higher = more signal
[14] = molecular target: Fibroblast growth factor 2 (Homo sapiens) (UniProt P09038); assay: basic fibroblast growth factor binding to printed compounds – biochemical, small-molecule microarray, 635/667 nm fluorescence, primary screen (AID 1133); conditions: FGF2, fluorescence 635/667, higher = more signal
[15] = JC-1 mitochondrial potential readout, lung cancer cells – cell-based, A549, JC-1 fluorescence, basal, 24 h, 100 nL, profiling panel (AID 1138); conditions: higher = more signal;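 also: A549 lung adenocarcinoma cells under basal conditions with no added stimulus; test concentration not given here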
Lefty1 = Lefty1 protein binding to printed compounds – biochemical, small-molecule microarray, 635/667 nm fluorescence, primary screen (AID 1139); conditions: fluorescence 635/667, higher = more signal
[16] = tested on: wheat germ agglutinin (Triticum aestivum), Alexa647-labelled; assay: Alexa647-WGA lectin binding to printed small molecules – biochemical, small-molecule microarray, 635/667 nm fluorescence, artefact control for SMM control-protein annotation, profiling panel (AID 1140); conditions: WGA-A647 binding, 635 nm fluorescence, higher = more signal;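 also: score merges 667 nm feature emission with signal to noise over triplicate slides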
[17] = molecular target: Luciferin 4-monooxygenase (Photinus pyralis) (UniProt P08659); assay: inhibition of purified Photinus pyralis luciferase – biochemical, luminescence, purified enzyme, 2006 set, primary screen (AID 1141); conditions: purified firefly luciferase, SteadyGlo luminescence, 30 min; higher = more signal, called active from +8 up or from −8 down;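 also: cell-free assay with purified firefly luciferase at 100 ng per well in PBS; test concentration not given here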
Chain of Luciferin 4-monooxygenase (Photinus pyralis) (P08659 whole entry, looked up): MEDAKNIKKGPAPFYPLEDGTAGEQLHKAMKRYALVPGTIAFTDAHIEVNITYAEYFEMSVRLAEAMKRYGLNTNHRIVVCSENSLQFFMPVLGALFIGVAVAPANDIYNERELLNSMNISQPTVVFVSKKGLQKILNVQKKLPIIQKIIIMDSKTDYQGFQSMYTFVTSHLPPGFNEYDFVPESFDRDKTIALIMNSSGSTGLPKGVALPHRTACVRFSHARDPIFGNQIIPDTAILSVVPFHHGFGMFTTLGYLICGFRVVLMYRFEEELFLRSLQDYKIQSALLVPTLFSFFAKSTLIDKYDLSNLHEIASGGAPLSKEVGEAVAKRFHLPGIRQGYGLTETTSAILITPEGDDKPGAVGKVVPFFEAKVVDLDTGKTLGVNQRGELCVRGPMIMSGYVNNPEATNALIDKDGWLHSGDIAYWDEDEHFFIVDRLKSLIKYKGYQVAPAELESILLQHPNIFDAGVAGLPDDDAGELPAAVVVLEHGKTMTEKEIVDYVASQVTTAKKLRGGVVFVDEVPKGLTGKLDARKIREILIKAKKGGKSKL

Chain of Focal adhesion kinase 1 (Homo sapiens) (Q05397 whole entry, looked up): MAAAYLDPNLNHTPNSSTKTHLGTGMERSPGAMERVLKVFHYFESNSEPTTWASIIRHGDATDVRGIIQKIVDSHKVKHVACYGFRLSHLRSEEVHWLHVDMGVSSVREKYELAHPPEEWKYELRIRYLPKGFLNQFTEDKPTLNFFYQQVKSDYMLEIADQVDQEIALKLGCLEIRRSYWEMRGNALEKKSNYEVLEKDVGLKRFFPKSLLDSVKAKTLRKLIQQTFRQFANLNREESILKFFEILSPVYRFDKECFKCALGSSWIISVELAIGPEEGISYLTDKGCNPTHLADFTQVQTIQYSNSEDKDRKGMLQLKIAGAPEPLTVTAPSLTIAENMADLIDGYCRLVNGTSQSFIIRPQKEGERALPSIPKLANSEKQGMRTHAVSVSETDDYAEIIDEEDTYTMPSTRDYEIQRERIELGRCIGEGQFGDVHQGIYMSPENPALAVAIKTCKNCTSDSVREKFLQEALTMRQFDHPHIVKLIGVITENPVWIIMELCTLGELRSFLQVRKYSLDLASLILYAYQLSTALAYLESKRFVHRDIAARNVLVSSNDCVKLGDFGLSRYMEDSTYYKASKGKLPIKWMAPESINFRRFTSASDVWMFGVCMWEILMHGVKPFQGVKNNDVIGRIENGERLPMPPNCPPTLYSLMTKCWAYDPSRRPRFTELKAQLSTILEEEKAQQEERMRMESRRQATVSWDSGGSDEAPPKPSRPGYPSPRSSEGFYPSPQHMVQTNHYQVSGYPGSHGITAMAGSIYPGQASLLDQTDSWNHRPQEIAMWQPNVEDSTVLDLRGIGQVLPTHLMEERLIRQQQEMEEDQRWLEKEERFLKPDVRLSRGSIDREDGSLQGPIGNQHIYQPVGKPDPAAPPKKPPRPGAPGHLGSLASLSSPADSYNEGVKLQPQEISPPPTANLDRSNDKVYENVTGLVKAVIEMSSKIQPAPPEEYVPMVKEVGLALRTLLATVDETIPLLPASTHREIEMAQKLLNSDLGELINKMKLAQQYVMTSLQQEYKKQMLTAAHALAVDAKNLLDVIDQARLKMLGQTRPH
Chain of Follistatin (Homo sapiens) (P19883 whole entry, looked up): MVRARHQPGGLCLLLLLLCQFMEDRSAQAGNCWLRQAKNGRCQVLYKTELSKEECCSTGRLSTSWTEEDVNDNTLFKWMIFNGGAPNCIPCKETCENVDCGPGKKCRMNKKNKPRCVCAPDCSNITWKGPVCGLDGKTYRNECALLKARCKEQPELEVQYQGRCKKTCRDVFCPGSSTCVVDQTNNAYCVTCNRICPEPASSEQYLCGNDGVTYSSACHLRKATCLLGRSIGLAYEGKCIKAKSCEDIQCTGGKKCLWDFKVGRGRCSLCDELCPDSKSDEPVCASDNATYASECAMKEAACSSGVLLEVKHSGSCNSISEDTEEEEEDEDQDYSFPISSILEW
Chain of Albumin (Bos taurus) (P02769 whole entry, looked up): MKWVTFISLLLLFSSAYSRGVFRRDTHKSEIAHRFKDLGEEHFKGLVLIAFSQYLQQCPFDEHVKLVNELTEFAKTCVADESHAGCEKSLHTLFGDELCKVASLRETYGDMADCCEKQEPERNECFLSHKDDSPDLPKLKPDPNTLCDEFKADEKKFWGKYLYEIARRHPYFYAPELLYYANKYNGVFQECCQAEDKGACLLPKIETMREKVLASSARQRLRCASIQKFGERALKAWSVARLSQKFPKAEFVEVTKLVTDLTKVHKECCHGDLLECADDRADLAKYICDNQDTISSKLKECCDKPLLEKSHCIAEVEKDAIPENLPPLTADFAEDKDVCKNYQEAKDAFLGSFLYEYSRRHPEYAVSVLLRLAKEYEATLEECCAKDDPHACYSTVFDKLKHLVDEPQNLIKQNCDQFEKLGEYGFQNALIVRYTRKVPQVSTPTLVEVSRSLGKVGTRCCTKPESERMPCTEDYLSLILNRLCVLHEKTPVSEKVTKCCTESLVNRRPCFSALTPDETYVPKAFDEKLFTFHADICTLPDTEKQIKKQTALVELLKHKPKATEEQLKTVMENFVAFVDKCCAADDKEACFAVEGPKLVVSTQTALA
Chain of Concanavalin-A (Canavalia ensiformis) (P02866 whole entry, looked up): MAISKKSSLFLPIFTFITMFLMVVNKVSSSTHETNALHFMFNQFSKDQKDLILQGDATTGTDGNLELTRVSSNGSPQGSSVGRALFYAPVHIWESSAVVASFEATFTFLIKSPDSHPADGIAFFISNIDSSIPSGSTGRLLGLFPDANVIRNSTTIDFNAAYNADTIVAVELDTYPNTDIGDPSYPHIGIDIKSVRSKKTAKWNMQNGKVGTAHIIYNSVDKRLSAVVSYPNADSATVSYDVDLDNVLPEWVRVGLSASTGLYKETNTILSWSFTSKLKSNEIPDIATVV
Chain of Fibroblast growth factor 2 (Homo sapiens) (P09038 whole entry, looked up): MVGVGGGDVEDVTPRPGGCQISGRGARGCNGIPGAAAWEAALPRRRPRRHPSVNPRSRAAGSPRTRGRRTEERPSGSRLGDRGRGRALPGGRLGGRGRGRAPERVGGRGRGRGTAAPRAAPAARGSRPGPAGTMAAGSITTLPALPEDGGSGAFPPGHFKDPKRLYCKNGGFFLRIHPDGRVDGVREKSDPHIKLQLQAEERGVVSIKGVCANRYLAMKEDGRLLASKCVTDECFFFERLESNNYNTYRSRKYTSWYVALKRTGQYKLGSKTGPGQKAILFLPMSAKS

SMILES	composite z-score (Albumin (Bos taurus))	composite Z-score [1]	composite z-score [2]	composite z-score [3]	composite z-score [4]	composite z-score [5]	composite z-score [6]	composite z-score (Sam68 (KHDRBS1))	composite z-score [7]	composite z-score [8]	composite z-score [9]	composite z-score [10]	composite z-score [11]	composite z-score [12]	composite z-score [13]	composite z-score [14]	z-score [15]	composite z-score (Lefty1)	composite z-score [16]	z-score [17]
COc1ccc(COC2OC[C@]3(C)[C@H]4C5=C(CN3C(=O)OC(C)(C)C)[C@H](C)C(CO)C(CO)C5CC[C@@H]24)cc1 (stereo not given in full)	0.73	0.086 (inactive)	0.339	0.191	0.513	0.814	0.846	0.567	-0.888	0.927	1.08	1.19	0.649	0.968	0.535	-1.03	0.323	-0.209	0.831	1.52 (inactive)
COCCOC(=O)N1C(=O)[C@@]2(c3cc(C#Cc4ccc(OC)cc4)ccc31)[C@H](c1ccc(O)cc1)N1[C@H](c3ccccc3)[C@H](c3ccccc3)OC(=O)[C@H]1[C@@H]2C(=O)NC[C@H](O)c1ccccc1	0.298	0.434 (inactive)	0.385	-0.0878	0.317	1.04	0.693	1.29	0.374	1.17	0.522	1.22	-0.0575	0.994	1.3	1.4	-1.51	1.33	0.623	1.05 (inactive)
C#CCN(Cc1ccccc1Br)C(/C=C/c1ccccc1)CO (stereo not given)	-0.406	-0.177 (inactive)	-0.212	-0.18	-0.22	-0.163	-0.146	-0.271	0.188	-1.25	0.448	-0.265	-0.102	-0.171	-0.523	0.774	-1.01	0.0437	-0.618	0.0615 (inactive)
O=C1OCC=C[C@H]2OC34C=CCN(c5ccc6ccccc6c5)C(=O)[C@H]3N(CCCCCCO)C(=O)[C@@H]4[C@@H]12 (stereo not given in full)	0.39	0.164 (inactive)	-0.241	-0.0472	0.837	0.818	0.941	-1.42	-0.677	-0.486	2.67	-0.593	0.806	-0.9	-1.18	-0.595	1.16	-0.732	-0.434	-0.875 (inactive)
CN(C)C(=O)[C@]1(Cc2ccccc2CN=[N+]=[N-])N=C(c2ccc(OCCCO)cc2)O[C@@H]1c1ccccc1CN=[N+]=[N-]	0.933	-0.384 (inactive)	0.442	-0.0508	0.545	2.72	0.751	1.32	-0.223	0.758	1.17	1.25	0.44	0.969	1.28	0.355	0.0653	1.06	1.09	-0.554 (inactive)
CCCCC(=C=CC[C@@H](O)c1ccccc1OCCO)CCO	0.694	0.35 (inactive)	-0.0321	-0.0928	0.726	1.1	0.257	0.0301	-0.638	-0.382	-0.448	-0.21	-0.206	-0.883	0.531	-0.397	1.25	0.036	0.177	-1.85 (inactive)
Cc1ccc(S[C@]2(C(=O)NC3CC3)CC(=O)N(C3Cc4ccccc4C3)[C@@H]2c2ccc(CO)cc2)cc1	0.79	0.157 (inactive)	-0.161	0.016	0.628	1.81	0.845	0.963	-0.759	0.356	-0.172	0.445	0.0342	-0.424	-0.584	-0.3	2.42	-1.35	-0.0705	-1.28 (inactive)
COc1cc2c(cc1O)C(C1CC1)N(Cc1cc3c(cc1Br)OCO3)CC2 (stereo not given)	0.137	-0.431 (inactive)	-0.318	-0.0703	0.593	0.478	0.283	-1.09	-0.14	-0.207	-1.4	-0.603	-0.629	-0.736	-0.774	-0.746	-0.721	-1.01	-0.503	-0.0849 (inactive)
COc1ccc(NN2C(C(O)c3ccc([N+](=O)[O-])cc3)C=CC3C(=O)N(C4CCCCC4)C(=O)C32)cc1 (stereo not given)	0.424	0.601 (inactive)	0.178	-0.115	0.561	1.48	-0.0699	1.23	-0.261	0.505	0.525	0.918	0.201	0.93	0.737	-0.532	0.732	0.0274	1.13	0.939 (inactive)
CC(C)C[C@H]1NC(=O)[C@@]23C(=O)N[C@@H](Cc4ccccc4)C2[C@H](C)[C@@]2(C)O[C@H]2C3/C=C/C/C=C\CNC(=O)[C@H](Cc2ccccc2)NC1=O (stereo not given in full)	-0.188	-0.311 (inactive)	-0.0377	-0.115	0.254	0.19	-0.108	0.791	0.696	0.205	0.218	0.45	-0.291	0.183	1.01	0.717	0.156	1.24	-0.204	-3.01 (inactive)
